Screening results as filed in PubChem BioAssay.
This is a sample that favours compounds with a hit; in the whole collection about 6.1% have one here.
Gal4-VP16 FLuc: inhibits Gal4-VP16 luciferase reporter, ROR gamma counter-screen | Potency, µM (top dose mostly 53.6 µM), for inactives: at the highest dose activity, negative = inhibition, hits mostly inhibitors | hit rate 3.5% among 310,000 | Drosophila S2 Gal4-VP16 UAS-luciferase, luminescence, 20 h | AID 2546;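 also: Gal4-VP16 expression switched on by copper sulfate through the metallothionein promoter; % is scaled to controls: 0 for no effect and ±100 for the full control effect; nearly all actives have a fitted effect of over 50% in size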
ATXN2 expr inh: ATXN2 expression inhibition; HEK-293 ATXN2-luciferase reporter, luminescence, 24 h; Potency, µM (highest dose often 57 µM), inactives show top-dose activity change, negative = inhibition, actives largely listed as inhibitors; hit rate 0.72% among 360,000; also: % is scaled to controls: 0 for no effect and ±100 for the full control effect; nearly all actives have a fitted effect of over 55% in size
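qHTS (up to 57 uM final) was run with 24 h compound exposure of reporter cells at 37 °C. Each well was multiplexed: SteadyGlo luminescence measured ATXN2-luciferase expression after a fluorogenic Gly-Phe-AFC viability readout (25 uM final).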
TGFb inhibitor: blocks TGF-b signaling | Potency, µM (series often up to 46.1 µM), without a hit: at the highest dose activity, negative = inhibition, usual class: inhibitors | hit rate 1.2% among 410,000 | HepG2 CAGA-GFP TGF-b/SMAD3 reporter, GFP fluorescence, 18 h; TGF-beta stimulated, 500 pg/mL final | AID 588855; also: % is scaled to controls: 0 for no effect and ±100 for the full control effect; nearly all actives have a fitted effect of over 65% in size
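Per well, imaged GFP fluorescence of HEPG2 CAGA-GFP cells gives the signal; cells get compound, then TGF-beta (500 pg/mL final), 18 h at 37 degrees C; %Activity versus -TGF-beta and +DMSO controls.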
ATXN viability: cell viability loss in ATXN counter-screen; S2 cells (HEK-293 line with an ATXN2-luciferase reporter) viability, CellTiter-Fluor protease fluorescence, 24 h; Potency, µM (top dose mostly 56.7 µM), hits mostly cytotoxic; hit rate 0.49% among 400,000; also: nearly all actives have a fitted effect of over 40% in size
HepG2 tox: counter-screen for TGF-b inhibitors: cytotoxicity in HepG2 cells; HepG2 CAGA-GFP viability, ATP luminescence, 18 h; Potency, µM (top dose mostly 46.1 µM), for the others: at the top dose activity change, negative = cytotoxicity, most hits filed as cytotoxic; hit rate 0.76% among 410,000; AID 588856
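CellTiter-Glo luminescence gave cytotoxicity after 18 hours at 37 degrees C. The cells were HepG2 CAGA-GFP in 1% FBS DMEM, stimulated with 500 pg/mL TGF-beta after compound addition. %Activity was normalised to no-cell wells (complete cell-killing) and DMSO (no toxicity), and curves were fitted and classified.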
RORg inh: blocks mouse ROR gamma transcriptional activity. P51450. Drosophila S2 Gal4-RORgamma UAS-luciferase reporter, 20 h. Potency, µM (top dose mostly 53.6 µM), without a hit: at the highest dose activity change, negative = inhibition, most hits filed as inhibitors. hit rate 5.4% among 310,000; also: % is scaled to controls: 0 for no effect and ±100 for the full control effect; nearly all actives have a fitted effect of over 60% in size
Target sequence (P51450 whole entry, looked up, the tested form may be a part): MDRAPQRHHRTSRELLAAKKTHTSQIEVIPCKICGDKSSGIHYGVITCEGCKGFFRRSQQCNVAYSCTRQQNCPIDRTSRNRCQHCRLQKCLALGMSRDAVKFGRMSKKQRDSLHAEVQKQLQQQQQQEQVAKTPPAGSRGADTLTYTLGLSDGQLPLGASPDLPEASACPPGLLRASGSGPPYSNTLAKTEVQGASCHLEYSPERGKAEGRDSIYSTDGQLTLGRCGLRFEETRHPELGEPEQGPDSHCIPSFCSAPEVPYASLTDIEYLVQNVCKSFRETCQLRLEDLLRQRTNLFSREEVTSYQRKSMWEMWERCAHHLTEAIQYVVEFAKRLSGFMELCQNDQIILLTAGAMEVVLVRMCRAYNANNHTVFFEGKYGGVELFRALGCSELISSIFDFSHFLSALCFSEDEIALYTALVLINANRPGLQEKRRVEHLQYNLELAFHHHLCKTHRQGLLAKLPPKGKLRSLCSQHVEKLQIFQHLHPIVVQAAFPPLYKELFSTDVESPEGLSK
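In this cell-based reporter format, copper sulfate (700 uM final) drives Gal4–ROR gamma fusion expression from a metallothionein promoter in Drosophila Schneider cells; compounds preincubated 1 hr, reporter read after 20 hr at ambient temperature.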
The depositor's hits bear a star; i = inactive; ? = inconclusive; · = no result shown; ! = a repeat was not active; [ ] = remark or other dose. Calls follow the shape of the dose curve; as a rule, active = well fitted curve in the direction sought with a large enough effect; inconclusive = small, poorly fitted or top-dose-only effect, or another doubt; inactive = no such curve, though single readings can be large; an effect the other way counts as inactive or inconclusive. Potency is read from the fitted curve at half-maximal effect.

SMILES	Gal4-VP16 FLuc	ATXN2 expr inh	TGFb inhibitor	ATXN viability	HepG2 tox	RORg inh
CCOc1ccc(-c2c(C(=O)N/N=C/c3ccoc3)nnn2-c2nonc2N)cc1	?	-0.3%	10.1%	i	-4.2%	?
CC(=O)c1ccc(O)c(C(N)=O)c1	·	3.2%	·	i	·	·
COc1cccc(NC(=O)c2cc3ccccc3oc2=O)c1	10µM*	·	1.5%	i	-14.5%	6.31µM*
CCOC(=O)c1ccccc1NC(=S)N1CCC(C)CC1	?	-25.0%	31.4%	i	41.1%	12.6µM*
Cc1cccc(OCC(O)Cn2c(=N)n(CCN3CCCCC3)c3ccccc32)c1 (centres undefined)	-23.7%	?	?	·	11.2µM*!	-23.2%
Cc1nc2nc(CNC(=O)OC(C)(C)C)nn2c(C)c1CCC(=O)NCc1ccccc1Cl	·	4.6%	18.7%	i	1.3%	·
Cc1cccc(CNC(=O)c2cnn(-c3nccc(-c4cc(C)sc4C)n3)c2C)n1	·	·	·	i	·	·
Cc1ccccc1Nc1nc(N)c(C(=O)c2ccccc2Cl)s1	·	·	·	·	-40.1%	·
CC(=O)c1cc2c(cc1N/C(=N/S(=O)(=O)c1ccc(C)cc1)c1ccc(F)cc1)OCO2	·	7.7%	-12.6%	i	-11.2%	·
CCOc1ccccc1Nc1nc2ccccc2c2nncn12	·	12.1%	-0.1%	i	-24.0%	·
COc1cc(C(=O)NC(=S)NC(C)C)cc(OC)c1OC	?	6.0%	8.6%	i	-11.2%	7.94µM*
CC(C)C[C@H]1CN=C(Nc2ccccc2)N1CC1CCC(C(C)(C)C)CC1 (some centres undefined)	·	?	?	22.4µM*	-108.7%	·
CSc1nc2ccc3nc(NC(=O)c4cccs4)sc3c2s1	-4.0%	28.1%	-1.3%	i	-6.3%	6.31µM*
COc1cc(C)c(CN2C[C@H](Sc3ccccn3)C[C@H]2C(=O)N(C)C)cc1C	·	·	·	i	·	·
COc1cccc(Nc2nc(-c3sc(NC(=O)CC(C)C)nc3C)cs2)c1	17.8µM*	9.4%	-5.1%	i	-22.9%	?
CC(=O)OCC(CO)OC(C)=O (centres undefined) (tested in a mixture with another compound)	-2.0%	·	·	·	·	8.9%
CC(C)c1ccc(NC(=S)NN2CCN(C)CC2)cc1	14.3%	-32.2%	-17.9%	i	-1.4%	11.2µM*
COc1ccc(OC)c(NC(=O)c2nc(S(=O)(=O)Cc3ccccc3F)ncc2Cl)c1	·	·	?	·	3.16µM*	·
CSc1ccccc1NC(=S)N/N=C/c1cccn1Cc1ccc(F)cc1	?	-2.5%	-1.4%	i	-21.1%	?
O=C(N/N=C/c1cc(Br)ccc1O)c1cccc(N2CCCC2=O)c1	5.62µM*	?	?	?	-0.7%	1µM*
CC[C@@H](c1ccccc1)n1c(=O)n2n(c1=O)[C@H]1[C@H](O)[C@H]3O[C@H]3C(=O)[C@H]1CC2	-3.7%[10 µM]	·	·	·	·	2.5%[10 µM]
O=C(N/N=C/c1cn[nH]c1-c1ccc(Cl)cc1)c1ccc([N+](=O)[O-])cc1	?	-17.5%[11.3 µM]	-12.5%	i	8.4%	10µM*
CCCN1CNC(=S)N(c2ccccc2OCC)C1	?	-1.1%	0.6%	i	2.3%	10µM*
Cn1c(=O)c2cc(NC(=O)Cc3ccccc3F)ccc2n1-c1ccc(C(C)(C)C)cc1	·	-11.5%	?	?	-19.3%	·
CCOc1ccc(S(=O)(=O)Nc2ccc(-c3ccc(OC)nn3)cc2)cc1	·	1.8%	?	i	-60.2%	·
CCn1c(SC(C)C(=O)O)nc2sc3c(c2c1=O)CCC3 (centres undefined)	7.08µM*	-9.2%	-10.9%	i	-2.3%	5.62µM*
COc1ccccc1COc1ccc2c(C)c(CCC(=O)O)c(=O)oc2c1C	?	-5.4%	?	i	-2.0%	7.94µM*
COc1ccc(/C=C/C(=O)NC(=S)NNC(=O)c2ccco2)cc1	?	?	-19.0%	i	-2.9%	3.16µM*
